# Compound activity deposited in PubChem BioAssay by ICCB-Longwood Screening Facility, Harvard Medical School.
# Many of the other results were omitted from the sample, so hits are more common in it than they were.
# Ba CapD inh: CapD enzyme inhibition | purified CapD enzyme, fluorescence intensity read-out; stronger effect = lower value | z-score (test concentration not listed) | hit rate 0.23% among 140,000 | AID 492967; in the data active means z-score mostly below about -2.9, no sharp cut-off; inactive means mostly above about -1.9
# An asterisk follows results filed as active.
SMILES,Ba CapD inh
Cc1cc(C(F)(F)F)c2c(n1)sc1c(O)cc(=O)[nH]c12,5.8
CSc1nnc(C(C)c2ncc(C(F)(F)F)cc2Cl)n1-c1ccccc1 (stereo not drawn),-0.31
COc1ccc(C(=O)c2sc3nc(-c4ccco4)cc(C(F)(F)F)c3c2N)cc1OC,0.67
O=C1NC(=S)NC(=O)C1=Cc1ccc(OCc2ccc(C(=O)O)cc2)c(Br)c1,-4.99*
FC(F)(F)c1cnc(Sc2nccn2-c2ccccc2)c(Cl)c1,-0.08
Fc1ccc(-c2[nH]ncc2CN2CCN(Cc3ccccc3)CC2)cc1,-0.29
COC(=O)c1ccc(C(=O)OC)c(NC(=O)c2cc3cc(OC)ccc3oc2=O)c1,-0.545
COc1cc(NS(=O)(=O)c2ccc3c(c2)CCN3C(=O)CCC(=O)O)c(C(=O)O)cc1OC,-4.28*
CC(=O)N1CCC(N(C2CC2)S(=O)(=O)c2ccc(NS(=O)(=O)c3ccc(C)cc3)cc2)CC1,-0.04
COc1ccc(-c2[nH]ncc2CN2CCC(O)(c3ccc(Cl)cc3)CC2)cc1,-0.2
CC1=NN(c2ccc(C(=O)NCc3ccc(N(C)C)cc3)cc2)C(=O)C1,-1.06
CCc1ccc(C2CC(=O)NC(SCC(=O)Nc3ccc(Br)cc3)=C2C#N)cc1 (stereo not drawn),0.135
O=C(/C=C/c1ccccc1)C1(O)CCCCC1,-0.885
CCc1ccc(C2=CC(=O)C=CC2=O)cc1,-0.415
Cc1cc(Cl)ccc1OCCCC(=O)N1CCN(C/C=C/c2ccccc2)CC1,0.17
Clc1cnc(-n2cccc2)c(Br)c1,-0.12
CC(=O)Oc1cc(OC(C)=O)cc(C(=O)O)c1,-8.7*
Cc1ccc(C)n1-c1ccc(C(=O)O)c(C(=O)O)c1,-8.41*
CC1(C)OC(=O)C(=Cc2cccs2)C(=O)O1,-0.63
Cc1csc(N)c1-c1nc2ccccc2s1,2.87
O=C(Cn1cc(C(=O)c2cccs2)c2ccccc21)Nc1ccccc1C(F)(F)F,0.79
COc1ccc(C2C(C(=O)N3CCOCC3)CCC(=O)N2c2ccc(OC)cc2)cc1 (stereo not drawn),-10.3*
N#Cc1c(-c2cccs2)[nH]c(=S)[nH]c1=O,-1.22
O=C(O)c1cccc(N2CCCC2)c1,76.5
COc1ccccc1C1C2=C(CC(C)(C)CC2=O)Nc2ccccc2N1C(=O)Cc1ccccc1 (stereo not drawn),1.89
SMILES,Ba CapD inh
CSC1=N/C(=C/c2ccco2)C(=O)N1,-2.93
O=C1NC(=O)C(=Cc2ccc(OCc3ccc(C(=O)O)cc3)c(Br)c2)C(=O)N1,-0.22
OC1(c2ccc(Cl)cc2)CCN(Cc2cn[nH]c2-c2ccccc2)CC1,-2.34*
CC(=O)Nc1sccc1C(=O)O,0.89
CSc1nc2c(c(=O)[nH]1)C(c1ccc(F)cc1F)CC(=O)N2 (stereo not drawn),0.255
CC1(C)CC(=O)C=C(N2CCCCC2)C1,-0.62
CCc1ccc(-c2nc3c(C#N)c[nH]n3c2NCCC(C)C)cc1,-1.02
COc1ccc(Br)cc1S(=O)(=O)N(Cc1ccco1)CC1CCCO1 (stereo not drawn),-1.32
CC(C)(C)c1cc(Cl)c(O)c(CN2CCCCC2)c1,-0.085
Cc1ccc(C)n1-c1cccc(N)c1,0.07
Cc1cc(=O)[nH]c(-c2ccccn2)n1,0.47
N#CC1=C(c2ccc(Cl)cc2)COC1=O,2.91
Cc1ccc(NC(=O)CSC2=C(C#N)C(c3ccc([N+](=O)[O-])cc3)CC(=O)N2)cc1Cl (stereo not drawn),-0.01
COc1ccc(/C=C/C(=O)C2(O)CCCCC2)cc1OC,-4.51*
CSCCC(C(=O)O)N1C(=O)/C(=C/c2ccc(O)cc2)SC1=S (stereo not drawn),-4.04*
O=C(O)c1cc(NC(=O)C2CC2)cc(NC(=O)C2CC2)c1,0.41
O=C(/C=C/c1ccc(Cl)cc1)C1(O)CCCCC1,-1.51
Cc1cc(C(=O)O)c(C)n1-c1ccc(Cl)cc1,-0.135
Cc1nc(-c2ccncc2)sc1C(=O)Nc1ccc(OC(F)(F)F)cc1,-1.32
O=[N+]([O-])c1cc(C(F)(F)F)cc([N+](=O)[O-])c1Sc1ccc(Cl)cc1,-0.105
O=c1cc(O)c2sc3nc(-c4ccco4)cc(C(F)(F)F)c3c2[nH]1,-6.23*
O=C1OC/C(=C(\O)c2ccc(Cl)cc2)C1=O,-5.44*
CC1=NN(c2ccccc2)C(=O)C1,-0.89
NS(=O)(=O)c1ccc(C(=O)N/N=C/c2cccc(OCc3ccccc3)c2)cc1,-0.05
CN(C)c1ccc(-c2[nH]c(=S)[nH]c(=O)c2C#N)cc1,0.14
SMILES,Ba CapD inh
CC1=NN(c2ccc3c(S(=O)(=O)O)cc(S(=O)(=O)O)cc3c2)C(=O)C1,-6*
CC(=O)Oc1cncc(C(=O)O)c1,-0.68
Cc1ccc(C)n1-c1ccc(CC(=O)O)cc1,-3.24
CSC1=N/C(=C/c2cccs2)C(=O)N1,-4*
COc1ccc(C2C(C(=O)N3CCCC3)CC(=O)N2c2ccc(OC)cc2)cc1 (stereo not drawn),-0.055
O=C(Nc1cccc(Cl)c1N1CCCCC1)c1ccc(Cl)c(Cl)c1,0.125
Cc1ccc(C)n1-c1sccc1C(=O)CC#N,0.39
CC(C)(C)OC(=O)C(Cc1c[nH]c2ccccc12)NC(=O)OCc1cc(C(F)(F)F)ccc1F (stereo not drawn),-0.15
Cc1ccc(C)n1-c1sccc1C(=O)O,-11.4*
O=C(O)CSCC(=O)Nc1ccc(-c2nc3ccccc3s2)cc1,82
Cc1ccc(C)n1-c1cccc(C(=O)O)c1,-8.55*
Fc1cccc(Cl)c1CSc1nc2nccc(-c3ccccn3)n2n1,5.54
O=C1CC(=O)c2c1cccc2[N+](=O)[O-],-2.21
CCC(C(=O)O)N1C(=O)/C(=C/c2ccccc2)SC1=S (stereo not drawn),-2.1
N#Cc1c(-c2ccccc2)[nH]c(=S)[nH]c1=O,-6.12*
COc1ccc(S(=O)(=O)N2CCC3(CC2)C(=O)NCN3c2ccccc2)cc1OC,0.37
NC(=O)C1(N2CCCCC2)CCN(C(=O)c2ccc3c(=O)n(CCCN4CCCC4=O)c(=S)[nH]c3c2)CC1,-0.575
CCOC(=O)CC(=O)NNC(=O)c1ccc2n[nH]nc2c1,-1.03
O=C1OC/C(=C(/O)c2ccccc2)C1=O,-3.07
COc1cc(C=C2C(=O)NC(=O)NC2=O)ccc1OCc1ccc(C(=O)O)cc1,0.84
CN(C)c1ccc(/C=C/C=N/c2oc(-c3ccco3)c(-c3ccco3)c2C#N)cc1,0.405
C=CC(=O)NCC(c1cccs1)N1CCOCC1 (stereo not drawn),-0.415
COc1ccc(N2C(=O)CCC(C(=O)N3CCCCC3)C2c2ccc(OC)c(OC)c2)cc1 (stereo not drawn),-0.575
Cc1ccc(C2=NN(C(=O)CCC(=O)O)C(c3cn(-c4ccccc4)nc3-c3ccccc3)C2)cc1 (stereo not drawn),-0.13
CC(C)c1ccc(C2=CC(=O)C=CC2=O)cc1,5.72
SMILES,Ba CapD inh
O=C(O)CCC(=O)N1CCc2cc(S(=O)(=O)NCc3ccccc3)ccc21,-1.62
CC(=O)Oc1ccc(-c2ccc(C(=O)O)cc2)cc1,-3.21
O=C1NC(c2ccc(O)cc2)=NC2Oc3ccc4ccccc4c3C=C12 (stereo not drawn),1.7
O=C1C=CC(=O)C(c2ccc(C(=O)O)cc2)=C1,-7.98*
O=C1CC(=O)c2ccc3c4c(ccc1c24)C(=O)CC3=O,-5.06*
CCOC(=O)c1sc2ncnc(OCC)c2c1C,0.205
CCC(=O)N1CCc2cc(S(=O)(=O)Nc3ccccc3OC)ccc21,0.41
Cc1csc(NC(=O)CSCC(=O)O)c1-c1nc2ccccc2s1,-2.37*
FC(F)(F)c1ccc(-c2[nH]ncc2-c2ccncc2)cn1,-0.07
CN(C)c1ccc(/C=C2/SC(=S)N(CCCCC(C(=O)O)N3C(=O)/C(=C\c4ccc(N(C)C)cc4)SC3=S)C2=O)cc1 (stereo not drawn),-0.56
